Bioassay records as filed in PubChem BioAssay.
Mot1-301 SUMO: inhibitors of SUMOylation pathway: yeast Mot1-301 growth rescue | actives 1% (n = 320,000) | S. cerevisiae Mot1-301 growth rescue, ATP luminescence, 38.5C; percent above DMSO median, 100 means doubled | growth rescue, % at 18.8 µM | AID 2716;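 active means every valid replicate shows activation above 250% relative to neutral control wells; inactive means the rest, any valid replicate at or below 250%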;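 further: OY570 slx delta 5 strain wells were the positive control but not used for scaling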
JMJD2C inh: blocks human GASC-1 demethylase activity | Q9H3R0 | GST-JMJD2C(1-420) H3K9me3 demethylation, DELFIA europium | inhibition, % at 2.35 µM | actives 0.069% (n = 330,000) | AID 2099;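 active means more than half of a compound's replicate wells show inhibition beyond 50%, single wells judged on their own value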;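 further: signal counts dimethyl H3K9 product captured on neutravidin plate; 0% = median of DMSO wells and 100% = 0.3 times that DMSO median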
Target sequence (Q9H3R0 1-420 limits assumed): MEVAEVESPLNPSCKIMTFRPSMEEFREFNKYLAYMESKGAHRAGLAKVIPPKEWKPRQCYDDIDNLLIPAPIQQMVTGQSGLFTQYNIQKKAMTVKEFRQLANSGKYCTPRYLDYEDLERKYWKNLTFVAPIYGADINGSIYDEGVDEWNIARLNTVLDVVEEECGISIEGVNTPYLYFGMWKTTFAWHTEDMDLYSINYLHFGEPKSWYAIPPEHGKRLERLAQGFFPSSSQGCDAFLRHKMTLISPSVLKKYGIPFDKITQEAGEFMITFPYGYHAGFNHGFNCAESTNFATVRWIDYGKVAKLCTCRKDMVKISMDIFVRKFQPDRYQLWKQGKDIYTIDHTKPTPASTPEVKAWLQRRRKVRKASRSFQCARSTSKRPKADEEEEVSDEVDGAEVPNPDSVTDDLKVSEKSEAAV
p-CIP stab down: p/CIP protein destabilization; actives 0.01% (n = 290,000); decrease of EGFP signal, % at 10 µM; F442A p/CIP-EGFP cells, EGFP fluorescence, 16 h;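 active means EGFP signal decrease of at least 30% at 10 µM or well 3 SD below plate mean, unless failing retest; inactive means the rest, including hits failing retest or dose response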
HDAC3 inhib: inhibitors of human histone deacetylase 3; O15379; recombinant HDAC3, fluorogenic peptide/trypsin coupled, fluorescence; inhibition, % at 8.3 µM; actives 0.15% (n = 320,000); AID 2718; in the data active means inhibition above about 26%, passing the limit was not always enough
PvdQ acylase: P. aeruginosa PvdQ acylase inhibition; purified PvdQ acylase, fluorescence plate reader; inhibition, % at 10 µM; actives 0.063% (n = 340,000); in the data active means inhibition above about 30%, passing the limit was not always enough;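 further: 0% = vehicle neutral wells and 100% = reference inhibitor wells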
PHOSPHO1 block: blocks human PHOSPHO1 phosphatase activity; actives 1.1% (n = 290,000); Q8TCT1; inhibition, % at 13.3 µM; AID 1565; recombinant PHOSPHO1, absorbance phosphatase assay; in the data active means inhibition above about 60%
Starred values were filed as active, the others as inactive; nt = no result given. Shown are actives, neighbours in structure and some others; about 2.2% of the full set was active somewhere.

SMILES | Mot1-301 SUMO | JMJD2C inh | p-CIP stab down | HDAC3 inhib | PvdQ acylase | PHOSPHO1 block
O=C(NC1=NCCS1)c1ccc(C(F)(F)F)cc1 | -11 | 13 | -10 | -1 | 4 | 16
CCc1ccc(C(=O)COC(=O)c2cccs2)cc1 | 176 | 119 | -11 | 2 | -1 | 23
Cn1c(O)c(N=NC(=O)Cn2c(C(F)(F)F)nc3ccccc32)c2ccccc21 | -9 | -2 | 0 | 3 | 1 | -7
Cc1ccc(-c2nn3cnnc3c3ccccc23)cc1C | 1 | nt | -2 | -11 | 10 | -26
Cc1cc(C)c(S(=O)(=O)ON2C(=O)c3ccccc3C2=O)cc1C | 55 | -7 | -3 | 2 | -6 | 55
CCC(=O)NC(c1ccc(OC)cc1)c1c(O)ccc2ccccc12 (stereo not drawn) | -12 | 3 | 34* | -9 | 10 | 44
Cc1ccc(C)c(-n2c(-c3csc(C)c3)n[nH]c2=S)c1 | 6 | -1 | -18 | 5 | 9 | 97*
COc1cccc(/C=N/NC(=O)c2ccc(COc3ccc(Cl)cc3Cl)o2)c1 | 322* | 5 | -13 | -4 | -8 | 19
O=C(Oc1ccc(=O)n(-c2ccccc2)n1)c1ccccc1 | -13 | -1 | -4 | 81* | 8 | -10
Cc1ccc(SCCNC(=O)c2ccccc2)cc1 | -6 | -1 | -2 | -9 | -5 | 45
C=CCn1c(-c2cccn(Cc3ccc(Cl)cc3)c2=O)n[nH]c1=S | -3 | -2 | -17 | -6 | 13 | 99*
O=C(NC1CCCCCCC1)c1cc([N+](=O)[O-])ccc1Cl | 8 | 19 | -9 | 9 | 42* | -3
CCN(CC)CCNC(=O)Cn1ncc2ccccc2c1=O | 776* | 0 | 0 | -3 | 12 | 28
CN1CCN(S(=O)(=O)c2ccc(NC(=O)c3cccs3)cc2)CC1 | 129 | -19 | -15 | -1 | -17 | 12
Cc1cc(S(=O)(=O)NCC2CC2)c(Cl)cc1Cl | 132 | 5 | -11 | 1 | 107* | 31
COc1ccc(N(C(=O)Cn2nnc(-c3ccc(C)o3)n2)C(C(=O)NC2CCCC2)c2ccncc2)cc1 (stereo not drawn) | -8 | -176 | -12 | -3 | -15 | 19
CC(C)N(CCn1c(=S)[nH]c2ccccc2c1=O)C(C)C | 308* | 16 | 2 | 0 | -6 | 38
Cc1ccc(N2CCN(C(=S)c3ccc(N(C)C)cc3)CC2)cc1 | 8 | 17 | -1 | 4 | 6 | 66*
COc1cccc(NC(=S)NNC(=O)Cn2nc(C(F)(F)F)cc2C)c1 | 0 | -5 | -22 | -3 | -1 | 1
N#C/C(=C\Nc1ccc2c(c1)OCCO2)c1nc(-c2ccccc2)cs1 | 5 | -2 | -6 | 0 | -2 | -12
Cc1ccc(N2CCN(C(=O)c3ccccc3Br)CC2)c(C)c1 | -11 | 10 | -6 | 6 | -2 | -21
O=[N+]([O-])c1cc(S(=O)(=O)N2CCCCCC2)ccc1F | 577* | 6 | -13 | 2 | -8 | 15
O=C(NCCc1ccccc1)c1ccc(NC(=O)C2CCCCC2)cc1 | nt | nt | nt | nt | -7 | nt
CCOC(=O)C1CCN(C(c2cc3ccc(C)cc3[nH]c2=O)c2nnnn2C2CCCCC2)CC1 (stereo not drawn) | 1 | 19 | -8 | 13 | 4 | 92*
CC(C)OP(=O)(OC(C)C)C(Nc1ccccc1)c1cccc2c1OCO2 (stereo not drawn) | 279* | -13 | -13 | 2 | -16 | 13
SMILES | Mot1-301 SUMO | JMJD2C inh | p-CIP stab down | HDAC3 inhib | PvdQ acylase | PHOSPHO1 block
Clc1nssc1=Nc1ccc(Br)cc1 | nt | -2 | 0 | nt | -1 | 80*
CCOc1ccc(C(C(=O)NC2CCCCC2)N(C(=O)c2csnn2)C2CC2)cc1 (stereo not drawn) | -27 | 1 | -6 | -1 | 14 | 17
COC(=O)c1ccc(CSc2nnc(Nc3ccccc3OC)s2)o1 | -11 | 2 | -8 | -2 | nt | 67*
COC(=O)c1cc(Br)ccc1NC(=O)CCNC(=O)c1ccco1 | 8 | 6 | -10 | 0 | -10 | 19
COc1ccc(Cl)cc1Nc1nc(-c2sc(NC(=O)C(C)(C)C)nc2C)cs1 | 10 | 7 | -2 | 6 | -17 | 101*
NS(=O)(=O)c1cccc(NC(=O)COC(=O)CCN2C(=O)c3ccccc3C2=O)c1 | 0 | 8 | nt | 4 | -8 | nt
CCOCCCNC(=O)c1c(-c2ccccc2)noc1C | 338* | 1 | -14 | -1 | 8 | 56
CC1=Nn2c(nnc2-c2ccccc2Cl)SC1 | 11 | 2 | -4 | 0 | -15 | 74*
CCOc1ccccc1NS(=O)(=O)c1cn(C)nc1C | 1 | -6 | -10 | -4 | -10 | 15
C=CCSc1nc2sc3c(c2c(=O)n1CC)CCc1ccccc1-3 | -24 | 19 | 0 | 1 | 4 | 87*
O=C(Nc1ccc(S(=O)(=O)N2CCCC2)cc1)c1cccs1 | 23 | 12 | -12 | 12 | -4 | 60*
COc1ccc(-n2ncc3c2CC(C)(C)CC3NC(=O)CCn2cncn2)cc1 (stereo not drawn) | -4 | 14 | -14 | -1 | -14 | 90*
Cc1noc(C)c1COc1cccc(C(=O)OC(C)C(=O)Nc2c(C)n(C)n(-c3ccccc3)c2=O)c1 (stereo not drawn) | 12 | nt | 2 | 0 | -12 | 5
CCC(C(=O)NCc1cccnc1)n1nc(C)n2c(cc3occc32)c1=O (stereo not drawn) | -3 | 5 | -4 | 3 | -17 | 2
CCOC(=O)C1=C(C)OC(N)=C(C#N)C1c1cccc(C)c1 (stereo not drawn) | 2 | -2 | -12 | 6 | -1 | 49
COc1ccc(C(=O)N[C@H](C(=O)NCc2cccs2)C(C)C)cc1 | -4 | -18 | -22 | -6 | 3 | -14
CN(C(=O)COC(=O)c1ccc2c(=O)n3c(nc2c1)CCC3)C1CCS(=O)(=O)C1 (stereo not drawn) | 51 | 10 | 9 | 3 | -9 | -22
O=C(NCCc1cccc(C(F)(F)F)c1)C1CCC(=O)N(Cc2ccc(Cl)cc2)C1 (stereo not drawn) | -8 | 5 | -2 | 3 | -8 | 68*
Cc1cccc(C)c1NC(=S)NN(Cc1ccccc1)c1ccccc1 | 5 | 72* | 2 | 3 | -8 | -9
COc1ccc(NC(=O)c2ccc(Oc3ncccn3)cc2)cc1 | -14 | -9 | -9 | 1 | 5 | 21
COc1nc(NCCN2CCOCC2)nc(Nc2ccccc2)n1 | -23 | 6 | 2 | 3 | -25 | -40
CCn1c(COc2ccc(C)cc2)nnc1SCc1ccc(C#N)cc1 | -15 | -2 | 2 | 4 | -4 | 94*
CNc1ccc(C(=O)N2CCN(S(=O)(=O)c3ccc4c(c3)OCCCO4)CC2)cc1[N+](=O)[O-] | 189 | -11 | 0 | 1 | -6 | 36
O=C(NCC(O)c1ccc([N+](=O)[O-])cc1)C1=COCCO1 (stereo not drawn) | -3 | -1 | nt | -2 | 8 | nt
CCOC(=O)c1c(N)sn(-c2ccccc2C)c1=S | 10 | 1 | -3 | 2 | 15 | 96*
CCn1c(C)nc2cc(C(=O)NNC(=S)Nc3ccc(OC)cc3)ccc21 | 203 | -5 | -5 | 0 | 11 | -96
